Hits are enriched below; roughly 19% of the tested compounds scored in any of these assays.
HepG2 viability: counter-screen for TGF-b inhibitors: cytotoxicity in HepG2 cells; AID 588856; HepG2 CAGA-GFP viability, ATP luminescence, 18 h; 410,000 compounds, 0.76% hits; Potency, µM (highest dose often 46.1 µM), without a hit: top-dose activity change, negative = cytotoxicity, most hits filed as cytotoxic; note: potency is the fitted concentration of half-maximal effect
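HepG2 CAGA-GFP cells (1000/well, DMEM with 1% FBS) received compound, then TGF-beta at 500 pg/mL final, and were incubated 18 hours at 37 degrees C. Viability was read by CellTiter-Glo luminescence. Media-only wells were set as complete cell-killing and DMSO as no toxicity.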
S-ASM inh: blocks human secretory acid sphingomyelinase; P17405; placental ASM, HMU-PC fluorogenic substrate, 60 min; Potency, µM (highest dose often 57.5 µM), for the others: top-dose activity change, negative = inhibition, actives largely listed as inhibitors; 340,000 compounds, 0.006% hits; note: potency is the fitted concentration of half-maximal effect
Target sequence (P17405 47-631 limits assumed): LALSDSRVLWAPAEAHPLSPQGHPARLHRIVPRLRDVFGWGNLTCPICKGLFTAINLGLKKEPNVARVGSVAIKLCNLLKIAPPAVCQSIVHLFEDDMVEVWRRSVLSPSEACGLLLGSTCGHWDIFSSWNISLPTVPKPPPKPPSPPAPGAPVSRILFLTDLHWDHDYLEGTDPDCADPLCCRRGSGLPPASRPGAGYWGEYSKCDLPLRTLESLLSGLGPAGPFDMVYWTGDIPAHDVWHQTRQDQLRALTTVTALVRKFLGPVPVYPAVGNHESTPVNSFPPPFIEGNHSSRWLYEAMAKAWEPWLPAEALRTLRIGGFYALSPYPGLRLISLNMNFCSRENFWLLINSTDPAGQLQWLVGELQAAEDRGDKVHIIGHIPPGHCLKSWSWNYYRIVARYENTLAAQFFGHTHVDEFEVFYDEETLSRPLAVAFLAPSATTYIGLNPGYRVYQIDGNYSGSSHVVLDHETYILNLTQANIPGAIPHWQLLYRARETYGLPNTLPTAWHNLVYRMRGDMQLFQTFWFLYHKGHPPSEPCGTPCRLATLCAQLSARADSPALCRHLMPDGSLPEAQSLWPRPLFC
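HMU-PC0 cleavage (9 uM final) by human placental ASM, 60 min at 37 °C following 10 min compound exposure at RT; stopped at pH 10, fluorescence Ex 386/Em 447 nm.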
DT40 TDP1 no CPT: qHTS for Inhibitors of human tyrosyl-DNA phosphodiesterase 1 (TDP1): qHTS in cells in absence of CPT; Potency, µM (doses to about 46.2 µM), for the others: at the top dose activity change, negative = growth inhibition, hits mostly inhibitors; DT40 Tdp1-/- hTDP1 cells, no CPT, ATP luminescence, 48 h; AID 686978, 2013; 420,000 compounds, 15% hits; note: potency is the fitted concentration of half-maximal effect; % is set by controls: 0 for no effect and ±100 for the full control effect; nearly all actives have a fitted effect of over 55% in size
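A cellular qHTS used chicken DT40 cells lacking endogenous Tdp1 but carrying stably transfected human TDP1. Compounds were applied without camptothecin, and cell growth kinetics were judged by ATP-dependent luminescence after ≥48 hr.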
TGFb inhibitor: inhibitors of TGF-b signaling; AID 588855; 410,000 compounds, 1.2% hits; HepG2 CAGA-GFP TGF-b/SMAD3 reporter, GFP fluorescence, 18 h; TGF-beta stimulated, 500 pg/mL final; Potency, µM (titrated, usually from 46.1 µM), for the others: top-dose activity, negative = inhibition, most hits filed as inhibitors; note: potency is the fitted concentration of half-maximal effect; % is set by controls: 0 for no effect and ±100 for the full control effect; nearly all actives have a fitted effect of over 65% in size
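HEPG2 CAGA-GFP cells (1000/well, DMEM with 1% FBS) were pre-incubated 2 h at 37 degrees C, given compound by pin tool, then stimulated with TGF-beta at 500 pg/mL final for 18 h before per-cell GFP fluorescence imaging.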
DT40 TDP1 CPT: growth inhibition of DT40 Tdp1-/-;hTDP1 cells with camptothecin (screen for TDP1 inhibitors) | chicken DT40 Tdp1-/-;hTDP1 cells + 20 nM CPT, ATP luminescence, 48 h | AID 686979 | 420,000 compounds, 12% hits | Potency, µM (highest dose often 46.2 µM), inactives show at the top dose activity change, negative = growth inhibition, usual class: inhibitors; note: potency is the fitted concentration of half-maximal effect; % is set by controls: 0 for no effect and ±100 for the full control effect; nearly all actives have a fitted effect of over 55% in size
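Cell growth measured by CellTiter-Glo luminescence after a minimum 48 h, 37 C compound exposure with 20 nM CPT in Tdp1-knockout DT40 cells stably expressing hTDP1, seeded 400/well; qHTS titration format.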
IL-1B inflam inh: blocks inflammasome-driven IL-1 beta release | AID 743279 | 360,000 compounds, 4.7% hits | THP-1 LPS/ATP IL-1B secretion, AlphaLISA, 16 h; hits give low values | activity change, % at 57.5 µM; in the data active = activity change below about -50%; inconclusive = mostly about -30% to -49%; note: % is set by controls: 0 for no effect and ±100 for the full control effect
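Secreted IL-1B measured by AlphaLISA bead assay after 16 h compound exposure of THP-1 cells; compounds (final up to 57.5 uM) added 1 h before LPS (250 ng/mL) and ATP (1.25 mM) stimulation; lower signal means less secretion.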
Active calls of the source: *; i = inactive; ? = inconclusive; . = no result given; ! = a repeat was not active; [ ] = remark or other dose. Unless noted, calls come from the whole dose curve; as a rule, active = well fitted curve in the direction sought with a large enough effect; inconclusive = small, poorly fitted or top-dose-only effect, or another doubt; inactive = no such curve, though single readings can be large; an effect the other way counts as inactive or inconclusive.

SMILES	HepG2 viability	S-ASM inh	DT40 TDP1 no CPT	TGFb inhibitor	DT40 TDP1 CPT	IL-1B inflam inh
COC(=O)C[C@H]1c2cc(F)ccc2S(=O)(=O)N1c1ccc(N(C)C)cc1	3.0%	0.1%	13µM*	11.0%	?	24.5
CC(=O)c1ccc(Nc2cc(C)nc3c(C)cccc23)cc1	-20.8%	66.6%	1.3µM*	-18.9%	1.3µM*	-6.5
Cc1ccc(NC(=O)COC(=O)c2ccc(NC(=O)CC#N)cc2)cc1S(=O)(=O)N1CCOCC1	-5.7%	-2.7%	-25.7%	10.5%	-0.8%	-19.7
CCC(=O)N1N=C(c2ccc(C)cc2)CC1c1ccco1 (stereo not given)	-46.7%	-0.4%	13µM*	-19.2%	20.6µM*	?
O=S(=O)(Nc1ccc(O)c2ccccc12)c1cccs1	-68.6%	-2.3%	4.61µM*	?	2.06µM*	-98.9*
COc1ccc(C(=O)N2CCC[C@@]3(CCN(C(=O)Nc4cccc(F)c4)C3)C2)cc1	.	.	-14.4%	.	5.8%	.
CCOc1ccc(NC(=O)CN(C)C(=O)CCNC(=O)c2ccccc2Cl)cc1OCC	2.3%	0.0%	4.3%	9.3%	-4.2%	-0.7
CCCCCCCCN1[C@@H](CC(=O)OC)c2cc(F)ccc2S1(=O)=O	-4.7%	-2.7%	12.6µM*	?	?	18.0
CCC(=O)c1cc2c(C)cc(=O)oc2c(C)c1OC	10.1%	-0.6%	-7.8%	1.4%	8.4%	-0.4
CN1CCN(c2nc(-c3ccccn3)nc3ccccc23)CC1	-45.7%	0.9%	?	12.1%	?	-6.6
COc1ccc(-c2sc3ccccc3c2C#CCCO)cc1	-29.4%	6.0%	?	-5.9%	25.9µM*	0.0
CC(=O)NCc1ccc(C(=O)CCl)cc1	-30.9%	0.8%	?	?	4.11µM*	-101.6*
CCOCCCNC(=O)c1ccc2nc(-c3ccc(OC)c(OC)c3)c(-c3ccc(OC)c(OC)c3)nc2c1	-1.3%	21.7%	?	?	?	-21.3
O=C(CSc1nnc(Cn2nnc3ccccc32)o1)N(Cc1ccc(F)cc1)c1ccccc1	-22.1%	-16.0%	7.08µM*	11.2µM*	7.31µM*	-82.4*
CCOc1ccc(CNC(=O)c2ccc(NC(=O)N3CCCCc4ccccc43)cc2)cc1OC	-0.8%	.	3.2%	-12.8%	-21.4%	.
COCOCCn1cc(CN2CCS(=O)(=O)N(Cc3ccc(-c4ccc(OC)cc4)cc3)C(C)C2=O)nn1 (stereo not given)	-42.6%	.	11.6µM*	-18.4%	20.6µM*	-3.2
CCCN(CC(=O)Nc1ccccc1OC)C(=O)CN1C(=O)NC(C)(C)C1=O	-28.0%	.	-22.5%	-5.3%	6.3%	14.7
Cc1ccccc1Oc1cc(-n2ncc(Cl)c(Cl)c2=O)ncn1	7.08µM*	-1.6%	0.411µM*	3.98µM*	0.651µM*	-105.6*
COc1ccc(NC(=O)CCN2CCN(c3ccc(F)cc3)CC2)cc1	-1.4%	0.6%	?	4.5%	23.1µM*	-2.0
O=[N+]([O-])c1ccc(NC(=S)NCc2ccc(F)cc2)cc1	-34.5%	-13.6%	14.6µM*	?	?	-100.3*
O=C(O)[C@]1(S(=O)(=O)c2ccccc2)C[C@@H]2ON=C(c3cccc(Br)c3)[C@@H]2C1	9.5%	5.9%	-20.7%	9.6%	?	-13.7
CCOC(=O)c1c(NC(=O)C(C)Sc2cn(CCNC(=O)c3c(F)cccc3F)c3ccccc23)sc2c1CCC2 (stereo not given)	2.3%	.	16.4µM*	21.9%	20.6µM*	.
CCCCOc1cc(C(=O)OCCN(CC)CC)ccc1N	-23.5%	-6.4%	?	17.6%	?	-9.3
Fc1ccccc1CNc1nc(-c2cccnc2)nc2ccccc12	-18.2%	-0.6%	23.1µM*	?	?	-96.9*
Cc1ccc(C)c(-c2ccc(=O)n(Cc3ccc(F)cc3Cl)n2)c1	-20.5%	-5.7%	?	12.6µM*	18.4µM*!	-74.7*
SMILES	HepG2 viability	S-ASM inh	DT40 TDP1 no CPT	TGFb inhibitor	DT40 TDP1 CPT	IL-1B inflam inh
CCc1cc2c(=O)c(-c3cnn(-c4ccccc4)c3)c(C)oc2cc1OCC(=O)Nc1cccc(C)c1	-1.7%	-2.1%	5.17µM*	6.4%	3.26µM*	-0.9
CCOc1ccc(NC(=O)c2c(NCc3cccs3)sc3c2CCCCC3)cc1	-15.9%	.	23.1µM*	?	?	.
Cc1csc(NC(=O)CSc2nnc3c4ccccc4nc(C(C)(C)C)n23)n1	-52.4%	-1.3%	5.8µM*	?	4.61µM*	30.0
CCc1cccc(NC(=O)c2cc(S(=O)(=O)N3CCCCCC3)cn2C)c1	-17.3%	.	-14.8%	-0.3%	-2.7%	.
CC(=O)c1ccc(N(CC(=O)NC2CCCCC2)C(=O)CNC(=O)c2ccco2)cc1	-37.7%	-1.6%	-16.3%	0.6%	2.8%	-6.8
CCc1cc2c(SCC(=O)NCC3CCCO3)ncnc2s1 (stereo not given)	-6.8%	1.5%	-18.8%	-14.4%	-3.7%	18.6
COCCOc1cc(NC(=O)c2sccc2Oc2ccc([N+](=O)[O-])cc2F)c(Cl)cc1Cl	-7.2%	-5.2%	18.4µM*	?	?	-14.4
Cn1c(=O)c2nc(-c3ccccc3)c(-c3ccccc3)nc2n(C)c1=O	14.9%	417.2%	20.6µM*	2.8%	?	-0.9
Cc1ccc(CNc2ncnc3[nH]ncc23)cc1	-2.2%	4.5%	?	-0.8%	?	-8.3
O=C(Nc1cc(N2CCCCC2)ncn1)c1ccc(F)cc1	2.0%	1.9%	?	-8.6%	?	-7.5
COc1ccc(CNC(=O)CSCc2cnn(-c3ccccc3)c2-n2cccc2)cc1	-23.8%	-3.5%	23.1µM*	?	-25.5%	-22.0
COc1ccc(-c2cc(C(F)(F)F)nc(NC3CCCC3)n2)cc1OC	22.4µM*	4.5%	?	-2.1%	?	50.0
COc1cccc(NS(=O)(=O)c2ccc(-n3cccn3)cc2)c1	1.6%	0.9%	5.8µM*	-27.9%	?	-15.6
O=C(CN1C(=O)CSc2ccc(S(=O)(=O)N3CCCC3)cc21)NCc1ccc(Cl)cc1	-12.7%	.	?	-25.9%	?	.
COCc1cc(CN2CCN(CCc3ccccc3)C(CCO)C2)ccc1OC (stereo not given)	-1.8%	5.0%	?	9.7%	1.2%	2.4
